For 21 compounds, Potency and outcome results are on record in PubChem BioAssay (NCATS).

Records with an inconclusive call do not appear. Values without a mark were called inactive. Activity calls are given as the source filed them. The call rests on the fitted dose curve; in most records, active means well fitted curve in the direction sought with a large enough effect; inconclusive means small, poorly fitted or top-dose-only effect, or another doubt; inactive means no such curve, though single readings can be large; an effect the other way counts as inactive or inconclusive.

A short description of experiment [1]: qHTS of pediatric cancer cell lines to identify multiple opportunities for drug repurposing: Primary screen for OHS-50 cells (AID 1347103). Further: nearly all actives have a fitted effect of over 40% in size. Further: potency means the concentration at half of the fitted maximal effect. In short, it runs like this: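 Cells (500-1,000/well) rested 5 h, then received compounds for 48 h; metabolically active cells were measured by CellTiter-Glo luminescence. Final concentrations spanned up to 46 µM (MIPE, 11-point) or 0.59 nM-46 µM (NPC, 8-point) in primary screens, 11-point in follow-ups.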

The nature of experiment [2]: qHTS of pediatric cancer cell lines to identify multiple opportunities for drug repurposing: Primary screen for RD cells (AID 1347104). Further: nearly all actives have a fitted effect of over 55% in size. Further: potency means the concentration at half of the fitted maximal effect. The method, boiled down: (§1)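 Phenotypic viability qHTS, 48 h compound exposure, CellTiter-Glo luminescence read-out; multi-concentration dosing so that potency and efficacy derive directly from the primary screen's curves.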
A short description of experiment [3]: qHTS of pediatric cancer cell lines to identify multiple opportunities for drug repurposing: Primary screen for MG 63 (6-TG R) cells (AID 1347105). Further: nearly all actives have a fitted effect of over 50% in size. Further: potency means the concentration at half of the fitted maximal effect. In short, it runs like this:
as §1
(In general: Quantitative high-throughput screening tests each substance at several concentrations.)

Experiment [4] can be described thus: qHTS of pediatric cancer cell lines to identify multiple opportunities for drug repurposing: Primary screen for control Hh wild type fibroblast cells (AID 1347106).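 Further: series mostly up to about 46 µM; a drop in luminescence marks cytotoxicity and a rise apparent proliferation; nearly all actives have a fitted effect of over 55% in size.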 In short, it runs like this: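 Cells (500-1,000/well) in growth media were settled 5 h at 37 degrees C, then given compounds for 48 h. Viability was read as CellTiter-Glo luminescence. Primary runs used MIPE at 11 points (0.78 nM-46 µM) and NPC at 8 points (0.59 nM-46 µM); follow-ups used 11 points.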

The nature of experiment [5]: qHTS of pediatric cancer cell lines to identify multiple opportunities for drug repurposing: Primary screen for Rh30 cells (AID 1347107). Further: series mostly up to about 46 µM; nearly all actives have a fitted effect of over 75% in size. In short, it runs like this: (§2)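 Viability after 48 h compound treatment at 37C, 500-1,000 cells/well, read as ATP luminescence with CellTiter-Glo. Primary screens used 11-point (MIPE, 0.78 nM-46 µM) or 8-point (NPC, 0.59 nM-46 µM) final concentrations; follow-up screens used 11-point dilutions.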

A short description of experiment [6]: qHTS of pediatric cancer cell lines to identify multiple opportunities for drug repurposing: Primary screen for Rh41 cells (AID 1347108).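 Further: series mostly up to about 46 µM; luminescence drop marks cytotoxic hits; nearly all actives have a fitted effect of over 70% in size.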 In short, it runs like this: as §1
Experiment [7] in a line: qHTS of pediatric cancer cell lines to identify multiple opportunities for drug repurposing: Primary screen for Rh18 cells (AID 1347102). Further: nearly all actives have a fitted effect of over 65% in size. The method, boiled down:
as §2

On to `CCCCc1ncc(/C=C(\Cc2cccs2)C(=O)O)n1Cc1ccc(C(=O)O)cc1`, for which the Potency entry in experiment [1], in experiment [2], in experiment [3] and in experiment [6] was “inactive” each time. Also, the compound was classed as inactive in experiment [4] and in experiment [5].
For `C[C@]12CC[C@@H]3c4ccc(O)cc4CC[C@H]3[C@@H]1CC[C@@H]2OC(=O)CCC1CCCC1`, the Potency result in experiment [7] and in experiment [6] was “inactive” each time. For the same compound, in experiment [1], the Potency is 27.6 µM (active). Besides, the compound was called inactive in experiment [4] and in experiment [5].
For the compound `CCCCOC(=O)c1ccc(O)cc1`, the Potency entry in experiment [7], in experiment [2], in experiment [3] and in experiment [6] was “inactive” in each case. In addition, the call in experiment [5] was inactive.
With `COc1ccc2cc1Oc1cc3c(cc1OC)CC[N+](C)(C)[C@H]3Cc1ccc(cc1)Oc1c(OC)c(OC)cc3c1[C@@H](C2)[N+](C)(C)CC3`, the Potency entry in experiment [1], in experiment [2], in experiment [3] and in experiment [6] was “inactive” in each case. Also, the compound was called inactive in experiment [4] and in experiment [5].
On to `CC(=O)O[C@@]12CO[C@@H]1C[C@H](O)[C@@]1(C)C(=O)[C@H](O)C3=C(C)[C@@H](OC(=O)[C@H](O)[C@@H](NC(=O)OC(C)(C)C)c4ccccc4)C[C@@](O)([C@@H](OC(=O)c4ccccc4)[C@H]21)C3(C)C`, for which the Potency result in experiment [7] was “inactive”. Moreover, the Potency in experiment [1] was 0.0031 µM (active). Also, the call in experiment [4] and in experiment [5] was inactive.
Regarding `CC(C)c1c(C(=O)Nc2ccccc2)c(-c2ccccc2)c(-c2ccc(F)cc2)n1CC[C@@H](O)C[C@@H](O)CC(=O)O`, the Potency in experiment [1] is 15.5 µM (active); in experiment [3] it was 6.68 µM (active). Also, the Potency result in experiment [2] was “inactive”.
For the compound `CS(=O)(=O)c1ccc([C@@H](O)[C@@H](CF)NC(=O)C(Cl)Cl)cc1`, the Potency entry in experiment [1], in experiment [2], in experiment [3] and in experiment [6] was “inactive” in each case. The outcome in experiment [4] and in experiment [5] was inactive.
On to `CC(=O)c1ccc2c(c1)N(CCCN(C)C)c1ccccc1S2`, for which the Potency entry in experiment [7] and in experiment [6] was “inactive” in each case. Also, the compound was classed as inactive in experiment [5].
On to `Nc1ccc(S(=O)(=O)Nc2ccccc2)cc1`, for which the Potency result in experiment [1], in experiment [2], in experiment [3] and in experiment [6] was “inactive” each time. Further, the call in experiment [4] and in experiment [5] was inactive.
Regarding `Cc1cccc(C)c1NC(=O)CN(CC(=O)O)CC(=O)O`, the Potency result in experiment [1], in experiment [2], in experiment [3] and in experiment [6] was “inactive” each time. The compound was called inactive in experiment [4] and in experiment [5].
Consider `CCCOC(=O)c1ccccc1`, for which the Potency result in experiment [1], in experiment [2], in experiment [3] and in experiment [6] was “inactive” throughout. The outcome in experiment [4] and in experiment [5] was inactive.
On to `CCCCOc1cc(C(=O)OCCN(CC)CC)ccc1N`, for which the Potency result in experiment [7], in experiment [2], in experiment [3] and in experiment [6] was “inactive” throughout. Moreover, the outcome in experiment [4] and in experiment [5] was inactive.
On to `CC1=C(C/C=C(\C)CCC[C@H](C)CCC[C@H](C)CCCC(C)C)C(=O)c2ccccc2C1=O`, for which the Potency entry in experiment [7], in experiment [2], in experiment [3] and in experiment [6] was “inactive” each time. For the same compound, the compound was classed as inactive in experiment [4] and in experiment [5].
As to `CN(C)CC[C@@H](c1ccc(Cl)cc1)c1ccccn1`, the Potency result in experiment [1], in experiment [2], in experiment [3] and in experiment [6] was “inactive” each time. Moreover, the compound was called inactive in experiment [4] and in experiment [5].
As for `OCCN1CCN(CCCN2c3ccccc3Sc3ccc(Cl)cc32)CC1`, in experiment [1], the Potency is 24.6 µM (active).
Consider `CCCCN1CCCC[C@H]1C(=O)Nc1c(C)cccc1C`, for which the Potency result in experiment [7], in experiment [2], in experiment [3] and in experiment [6] was “inactive” each time. For the same compound, the compound was called inactive in experiment [4] and in experiment [5].
Consider `CC12CCC(CC1)C(C)(C)O2`, for which the Potency result in experiment [1], in experiment [2], in experiment [3] and in experiment [6] was “inactive” each time. Further, the outcome in experiment [4] and in experiment [5] was inactive.
Take `CCN(CC)CCCC(C)Nc1c2ccc(Cl)cc2nc2ccc(OC)cc12` (stereo unspecified): the Potency is 17.4 µM (active) in experiment [1] and 23.7 µM (active) in experiment [2].
As to `CC(=O)Oc1ccc(C2(c3ccc(OC(C)=O)cc3)C(=O)Nc3ccccc32)cc1`, the Potency in experiment [1] was 1.1 µM (active); in experiment [3], 0.168 µM (active). Besides, the Potency result in experiment [2] and in experiment [6] was “inactive” throughout. The compound was classed as inactive in experiment [4] and in experiment [5].
As for `C=CCn1c(=O)n([C@@H]2O[C@H](CO)[C@@H](O)[C@H]2O)c2nc(N)[nH]c(=O)c21`, the Potency entry in experiment [1], in experiment [2], in experiment [3] and in experiment [6] was “inactive” throughout. The result in experiment [4] and in experiment [5] was inactive.
For the compound `CC(O)COc1ccccc1` (stereo unspecified), the Potency result in experiment [1], in experiment [2] and in experiment [3] was “inactive” in each case. In addition, the result in experiment [4] and in experiment [5] was inactive.
